“And” between values parts separate entries of the source, which are not always exact repeats. Identical values can stand only once. Records with an inconclusive call do not appear. A structure can be active in one record and inactive in another. The source made the active and inactive calls. Unless noted, calls follow the shape of the dose curve; as a rule, active = well fitted curve in the direction sought with a large enough effect; inconclusive = small, poorly fitted or top-dose-only effect, or another doubt; inactive = no such curve, though single readings can be large; an effect the other way counts as inactive or inconclusive.
How the values were obtained:
[1] = target: Protein phosphatase 1D (Homo sapiens) (UniProt O15297); test: RapidFire Mass Spectrometry qHTS Assay for Modulators of WT P53-Induced Phosphatase 1 (WIP1) (AID 1347424);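 also: amount of dephosphorylated VEPPL-S-QETFS peptide product formed by WIP1; series mostly up to about 63 µM; plate controls were DMSO wells for no effect and GSK830371 inhibitor control at 10 µM for full effect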
Sequence of Protein phosphatase 1D (Homo sapiens) (O15297 whole entry, looked up): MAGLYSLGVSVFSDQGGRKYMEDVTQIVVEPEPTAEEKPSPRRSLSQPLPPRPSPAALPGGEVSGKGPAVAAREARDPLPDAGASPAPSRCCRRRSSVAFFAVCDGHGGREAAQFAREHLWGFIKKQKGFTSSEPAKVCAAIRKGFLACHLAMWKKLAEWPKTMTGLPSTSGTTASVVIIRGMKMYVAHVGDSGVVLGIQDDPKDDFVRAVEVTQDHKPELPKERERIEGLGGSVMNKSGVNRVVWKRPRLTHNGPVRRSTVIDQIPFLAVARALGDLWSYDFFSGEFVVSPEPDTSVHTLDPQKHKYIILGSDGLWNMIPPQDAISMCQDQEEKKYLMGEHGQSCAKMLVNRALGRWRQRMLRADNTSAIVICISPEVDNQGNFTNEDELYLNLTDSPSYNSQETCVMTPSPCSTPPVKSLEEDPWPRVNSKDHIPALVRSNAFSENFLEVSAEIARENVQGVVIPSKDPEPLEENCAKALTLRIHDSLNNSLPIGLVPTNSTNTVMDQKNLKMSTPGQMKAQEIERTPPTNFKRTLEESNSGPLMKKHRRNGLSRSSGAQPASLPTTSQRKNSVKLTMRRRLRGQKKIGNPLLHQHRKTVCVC
Procedure, shortened: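 10 nM WIP1 preincubated with compounds 1 hr at room temperature in pH 7.5 Tris buffer with 30 mM MgCl2, 1 mM TCEP; 2 uM VEPPL-pS-QETFS phosphopeptide for 5 min, formic acid quench; dephosphorylated product quantified by RapidFire MS against labelled standard.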

[2] = target: Protein phosphatase 1D (Homo sapiens) (UniProt O15297); test: Rhodamine-PBP qHTS Assay for Modulators of WT P53-Induced Phosphatase 1 (WIP1) (AID 1347425); also: % of control where 0% means no effect
Procedure, shortened: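 5 nM WIP1 + 10 uM Rh-PBP, 50 mM Tris pH 7.5, 30 mM MgCl2, 1 mM TCEP, 0.1 mM EGTA, BSA; cpds pinned, 1 hr RT; + 10 uM phosphopeptide; fluorescence 1-min reads x 11 min; delta = f1 - f0.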

[3] = Primary qHTS for inhibitors of La Crosse Virus (LACV) - induced cell death in SH-SY5Y cells (AID 1508616);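 also: top concentration of the series differs between compounds; 0% = infected DMSO wells and 100% = uninfected DMSO wells; higher means more rescue of cells from virus-induced death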
Procedure, shortened: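 Readout was luminescence from ATPLite 1step added after a 6-day LACV infection (0.01 MOI) of SH-SY5Y cells that had received pin-transferred compound 24 hr after seeding.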

[4] = target: Calcium and integrin-binding protein 1 (Homo sapiens) (UniProt Q99828); test: Primary qHTS for Identification of Calcium Integrin Binding Protein 1 (CIB1) Competitor (AID 1508620);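 also: GST tagged CIB1 binding a fluorescein labelled alphaIIb integrin peptide tracer; top concentration of the series differs between compounds; % is scaled to controls: 0 for no effect and ±100 for the full control effect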
Sequence of Calcium and integrin-binding protein 1 (Homo sapiens) (Q99828 whole entry, looked up): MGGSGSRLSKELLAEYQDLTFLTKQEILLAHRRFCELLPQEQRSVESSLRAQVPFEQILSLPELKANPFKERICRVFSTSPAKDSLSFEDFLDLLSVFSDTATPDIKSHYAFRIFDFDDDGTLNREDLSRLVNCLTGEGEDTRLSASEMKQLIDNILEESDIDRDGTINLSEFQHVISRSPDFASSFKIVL
Procedure, shortened: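 Fluorescence polarization competition: GST-tagged CIB1 (1 uM final) preincubated with compound 15 min at room temperature, then FITC-labelled alphaIIb peptide (100 nM final) added. After 15 min at room temperature, polarization read at Ex 480/Em 540.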

[5] = Primary qHTS for small molecule stabilizers of the endoplasmic reticulum resident proteome: Secreted ER Calcium Modulated Protein (SERCaMP) assay (AID 1508630); also: % is scaled to controls: 0 for no effect and ±100 for the full control effect
Procedure, shortened: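 GLuc-SERCaMP-expressing SH-SY5Y cells, pretreated 16 h with compound, are challenged with thapsigargin to empty ER calcium stores; after 4 h, coelenterazine is added directly to the medium and luminescence is imaged.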

[6] = A High-Content qHTS Against Drug Library for the Identification of Small Molecules that Inhibit DYT1 Early Onset Primary Dystonia-Associated Cell Pathology (AID 1645839; calls by dose curve; also: series mostly up to about 46 µM)
Procedure, shortened: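 Flp-In T-REx 293 cells with tetracycline-inducible EGFP-delE hTOR1A (WT EGFP-hTOR1A as reference), 800 cells/well; compound added with tetracycline, 48 h at 37 C. Fixed, permeabilized cells imaged; %pathology (punctate TorsinA) primary, cell count counterscreen.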

[7] = target: Cytochrome P450 2D6 (Homo sapiens) (UniProt P10635); test: Cytochrome P450 family 2 subfamily D member 6 (CYP2D6) small molecule antagonists: luciferase biochemical (cell-free) qHTS assay (AID 1645840; active = well fitted curve in the direction sought with a large enough effect in the repeat runs; an effect the other way counts as inactive or inconclusive; also: nearly all actives have a fitted effect of over 55% in size; also: potency is read from the fitted curve at half-maximal effect)
Sequence of Cytochrome P450 2D6 (Homo sapiens) (P10635 whole entry, looked up): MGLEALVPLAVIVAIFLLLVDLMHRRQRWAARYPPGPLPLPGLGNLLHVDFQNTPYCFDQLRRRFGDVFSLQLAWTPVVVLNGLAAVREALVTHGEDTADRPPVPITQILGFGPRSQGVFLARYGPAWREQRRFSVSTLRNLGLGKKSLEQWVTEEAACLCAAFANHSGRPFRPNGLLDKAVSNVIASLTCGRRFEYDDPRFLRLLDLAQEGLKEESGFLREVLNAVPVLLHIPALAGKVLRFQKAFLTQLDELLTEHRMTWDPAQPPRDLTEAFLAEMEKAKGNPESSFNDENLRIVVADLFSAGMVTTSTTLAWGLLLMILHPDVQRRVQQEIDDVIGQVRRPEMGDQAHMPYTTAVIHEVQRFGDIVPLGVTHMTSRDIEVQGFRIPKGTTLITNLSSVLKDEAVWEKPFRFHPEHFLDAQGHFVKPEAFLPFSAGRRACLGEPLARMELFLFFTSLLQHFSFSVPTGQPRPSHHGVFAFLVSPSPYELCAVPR
Procedure, shortened: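 P450-Glo luminescent screen: recombinant CYP2D6 enzyme–proluciferin substrate mix preincubated with compound 10 min at room temperature, then NADPH regeneration added for 1 h at room temperature. Detection reagent added for 20 min; luciferin light read as relative luminescence units.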

[8] = target: Cytochrome P450 2C9 (Homo sapiens) (UniProt P11712); test: Cytochrome P450 family 2 subfamily C member 9 (CYP2C9) small molecule antagonists: luciferase biochemical (cell-free) qHTS assay (AID 1645842; active = well fitted curve in the direction sought with a large enough effect in the repeat runs; an effect the other way counts as inactive or inconclusive; also: nearly all actives have a fitted effect of over 55% in size; also: potency is read from the fitted curve at half-maximal effect)
Sequence of Cytochrome P450 2C9 (Homo sapiens) (P11712 whole entry, looked up): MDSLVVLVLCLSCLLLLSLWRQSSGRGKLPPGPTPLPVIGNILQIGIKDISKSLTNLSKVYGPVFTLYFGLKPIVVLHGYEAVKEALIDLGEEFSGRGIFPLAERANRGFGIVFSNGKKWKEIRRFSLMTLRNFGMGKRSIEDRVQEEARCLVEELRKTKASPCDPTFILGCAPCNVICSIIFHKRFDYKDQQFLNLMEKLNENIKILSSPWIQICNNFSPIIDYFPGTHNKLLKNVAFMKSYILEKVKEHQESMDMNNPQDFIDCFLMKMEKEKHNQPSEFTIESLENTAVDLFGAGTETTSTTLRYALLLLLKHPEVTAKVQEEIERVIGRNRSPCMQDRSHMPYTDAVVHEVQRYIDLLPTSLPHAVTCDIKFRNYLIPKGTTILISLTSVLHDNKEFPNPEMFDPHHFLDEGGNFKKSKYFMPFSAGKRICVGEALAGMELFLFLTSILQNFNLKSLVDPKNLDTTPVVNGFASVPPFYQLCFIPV
Procedure, shortened: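 Luminescence, after 20 min with luciferin detection reagent, reflected CYP2C9 turnover during a 1 h NADPH-driven reaction at 37C. Enzyme-substrate mix contained 0.4% bovine serum albumin and was preincubated with compound 10 min at room temperature.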

[9] = Primary qHTS for inhibitors of nuclear receptor binding SET domain protein 2 (NSD2) in an isogenic RCH-ACV NSD2 p.E1099K mutant (9B) (AID 1645876); also: nearly all actives have a fitted effect of over 70% in size; also: potency is read from the fitted curve at half-maximal effect
[10] = Counterscreen qHTS for small molecule stabilizers of the endoplasmic reticulum resident proteome: GLuc-NoTag assay (AID 1508627);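 also: SH-SY5Y cells given compound then 100 nM thapsigargin to empty ER calcium; series mostly up to about 76 µM; 0% = thapsigargin alone and -100% = DMSO vehicle control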
Procedure, shortened: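 SH-SY5Y cells stably expressing constitutively secreted GLuc without SERCaMP tag, exposed to compound for 19 hr, then to 100 nM thapsigargin for 4 hr at 37C. Medium luciferase was read by coelenterazine luminescence without lysis.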

[11] = Cell Viability qHTS for small molecule stabilizers of the endoplasmic reticulum resident proteome (AID 1508629); conditions: cell viability counter-screen, 100 nM thapsigargin for final 4 h;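 also: human SH-SY5Y neuroblastoma cells carrying the GLuc-SERCaMP reporter; compound exposure about 46 h in total before the viability read; % is scaled to controls: 0 for no effect and ±100 for the full control effect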
[12] = Primary qHTS for inhibitors of nuclear receptor binding SET domain protein 2 (NSD2) in an RCH-ACV wild type WT cells (2C) (AID 1645877); also: nearly all actives have a fitted effect of over 70% in size; also: potency is read from the fitted curve at half-maximal effect
[13] = Validation qHTS assay for inhibitors of Activation Induced Cytidine Deaminase (AID): UDG Counterscreen signal (AID 1347427); also: 0% is about no effect
Procedure, shortened: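 Counterscreen read of UDG activity (2 U/mL, 4/3x) in the FRET deamination format with AID (1 uM, 4/3x), DJC20/DJC23 substrates (250 nM, 4x), 4 h at room temperature. NaOH stop, fluorescence at 560 ex/665 em.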

[14] = target: Single-stranded DNA cytosine deaminase (Homo sapiens) (UniProt Q9GZX7); test: Validation qHTS assay for inhibitors of Activation Induced Cytidine Deaminase (AID): AID signal (AID 1347429); also: % is scaled to controls: 0 for no effect and ±100 for the full control effect
Sequence of Single-stranded DNA cytosine deaminase (Homo sapiens) (Q9GZX7 whole entry, looked up): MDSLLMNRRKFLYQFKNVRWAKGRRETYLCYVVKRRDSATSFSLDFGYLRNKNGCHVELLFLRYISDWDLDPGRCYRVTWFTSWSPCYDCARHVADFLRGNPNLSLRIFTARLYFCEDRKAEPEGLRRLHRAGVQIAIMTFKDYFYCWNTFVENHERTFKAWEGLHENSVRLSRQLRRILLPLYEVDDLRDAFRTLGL
Procedure, shortened: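 In this coupled qHTS, AID deaminates a FRET-labelled ssDNA substrate in the presence of UDG over 4 hr at room temperature. Compounds span up to 114 uM final.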

[15] = target: Calcium and integrin-binding protein 1 (Homo sapiens) (UniProt Q99828); test: Validation qHTS for Identification of Calcium Integrin Binding protein 1 (CIB1) Competitor (AID 1508618); also: % is scaled to controls: 0 for no effect and ±100 for the full control effect
Procedure, shortened: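 Displacement of FITC-alphaIIb peptide (100 nM) from CIB1-GST (1 uM) is monitored by polarization in quantitative HTS format; buffer carries 5 mM CaCl2 and 125 mM NaCl at pH 7.4, incubations are at room temperature.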

Papain (Carica papaya) = Papain (Carica papaya) (UniProt P00784); test: Primary qHTS assay for inhibitors of the protease papain (AID 1645873)
Sequence of Papain (Carica papaya) (P00784 whole entry, looked up): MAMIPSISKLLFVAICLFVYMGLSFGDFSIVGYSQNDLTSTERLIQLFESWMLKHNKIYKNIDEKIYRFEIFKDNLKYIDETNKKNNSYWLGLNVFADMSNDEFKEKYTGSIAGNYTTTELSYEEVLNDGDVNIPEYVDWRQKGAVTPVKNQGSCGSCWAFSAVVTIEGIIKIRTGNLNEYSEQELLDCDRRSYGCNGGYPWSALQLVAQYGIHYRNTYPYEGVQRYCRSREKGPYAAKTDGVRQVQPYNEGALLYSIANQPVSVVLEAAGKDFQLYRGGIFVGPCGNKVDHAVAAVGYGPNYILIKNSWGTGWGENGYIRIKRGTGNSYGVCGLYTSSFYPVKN

[16] = target: Cytochrome P450 3A4 (Homo sapiens) (UniProt P08684); test: Cytochrome P450 family 3 subfamily A member 4 (CYP3A4) small molecule antagonists: luciferase qHTS assay (AID 1645841; active = well fitted curve in the direction sought with a large enough effect in the repeat runs; an effect the other way counts as inactive or inconclusive; also: nearly all actives have a fitted effect of over 45% in size)
Sequence of Cytochrome P450 3A4 (Homo sapiens) (P08684 whole entry, looked up): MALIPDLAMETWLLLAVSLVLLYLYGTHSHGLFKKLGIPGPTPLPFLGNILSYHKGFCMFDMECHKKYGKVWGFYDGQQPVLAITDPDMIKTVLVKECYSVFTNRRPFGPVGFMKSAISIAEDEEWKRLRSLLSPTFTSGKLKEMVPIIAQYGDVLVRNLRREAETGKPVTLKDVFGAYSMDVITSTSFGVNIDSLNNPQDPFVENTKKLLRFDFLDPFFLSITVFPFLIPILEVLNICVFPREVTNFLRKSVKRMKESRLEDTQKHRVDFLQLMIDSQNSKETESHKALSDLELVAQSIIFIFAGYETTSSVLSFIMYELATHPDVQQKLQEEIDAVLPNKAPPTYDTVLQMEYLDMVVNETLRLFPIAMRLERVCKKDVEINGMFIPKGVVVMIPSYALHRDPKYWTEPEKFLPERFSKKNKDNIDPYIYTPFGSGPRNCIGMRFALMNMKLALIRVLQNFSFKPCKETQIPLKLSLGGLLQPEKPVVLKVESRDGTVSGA
Procedure, shortened: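 P450-Glo CYP3A4 enzyme with proluciferin substrate preincubated 10 min with compound at room temperature, then NADPH regeneration 1 h. Luciferin detection reagent added for 20 min; luminescence recorded. Ketoconazole positive control.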

[17] = Confirmatory qHTS for small molecule stabilizers of the endoplasmic reticulum resident proteome: Secreted ER Calcium Modulated Protein (SERCaMP) assay (AID 1508628); also: nearly all actives have a fitted effect of over 40% in size; also: potency is read from the fitted curve at half-maximal effect
Procedure, shortened: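 We seeded SH-SY5Y-GLuc-SERCaMP cells, added compounds (three concentrations in the primary run, eleven up to 76.6 uM in confirmation), incubated 16 h, depleted ER calcium with thapsigargin, and read luciferase 4 h later.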

[18] = target: Calcium and integrin-binding protein 1 (Homo sapiens) (UniProt Q99828); test: Confirmatory qHTS for Identification of Calcium Integrin Binding Protein 1 (CIB1) Competitor (AID 1508617); also: % is scaled to controls: 0 for no effect and ±100 for the full control effect; nearly all actives have a fitted effect of over 65% in size
Procedure, shortened: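 Confirmatory qHTS measures displacement of a FITC-alphaIIb peptide (100 nM) from CIB1-GST (1 uM) by fluorescence polarization. Calcium-containing HEPES buffer, pH 7.4; two 15 min room-temperature incubations.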

COc1cc(C(=S)N2CCOCC2)ccc1O
inactive: Potency [1] | outcome [2] | outcome [3] | Potency [4] | Potency [5] | Potency [6] | Potency [7] | Potency [8]

NCc1ccccc1Sc1ccccc1CO
active: Potency [7] 4.9 µM | Potency [8] 15.5 µM
inactive: Potency [1] | outcome [2] | outcome [3] | Potency [4] | Potency [5] | Potency [6]

CCCCC(CC)CN1CN(CC(CC)CCCC)CC(C)(N)C1 (centres undefined)
inactive: Potency [1] | outcome [2] | outcome [3] | Potency [4] | Potency [5] | Potency [6] | Potency [8]
active: Potency [7] 0.219 µM

CC(=O)NC(=O)c1ccccc1O
inactive: Potency [1] | outcome [2] | outcome [3] | Potency [4] | Potency [5] | Potency [6] | Potency [7] | Potency [8]

O=C(Nc1cccc(C2=NCCN2)c1)Nc1cccc(C2=NCCN2)c1
inactive: Potency [1] | outcome [2] | outcome [3] | Potency [4] | Potency [5] | Potency [6] | Potency [7] | Potency [8]
active: Potency [9] 10.3 µM

CC(C)(Cc1c[nH]c2ccccc12)NCC(O)COc1ccccc1C#N (centres undefined)
inactive: Potency [1] | outcome [2] | outcome [3] | Potency [4] | Potency [10] | max response [11] -6.12% | Potency [5] | Potency [8]

Cc1c[nH]c2ccccc12
inactive: Potency [1] | outcome [2] | outcome [3] | Potency [4] | Potency [5] | Potency [6] | Potency [7] | Potency [8] | Potency [9] | Potency [12]

CC(C)(C)NC[C@H](O)COc1nsnc1N1CCOCC1
inactive: Potency [1] | outcome [2] | outcome [13] | outcome [14] | outcome [3] | outcome [15] | Potency [4] | Potency [5] | Potency [6] | Potency [8] | outcome (Papain (Carica papaya)) | Potency [9] | Potency [12]

CC(C)(C)CC(C)(C)c1ccc(O)c(-n2nc3ccccc3n2)c1
active: Potency [8] 10.7 µM and 6.92 µM
inactive: Potency [1] | outcome [2] | outcome [3] | Potency [4] | Potency [5] | Potency [6] | Potency [7] | Potency [9] | Potency [12]

NC(=O)c1ccccc1O
inactive: Potency [1] | outcome [2] | outcome [3] | Potency [4] | Potency [5] | Potency [6] | Potency [7] | Potency [8]

Cc1cn([C@H]2C[C@H](F)[C@@H](CO)O2)c(=O)[nH]c1=O
inactive: Potency [1] | outcome [2] | outcome [3] | Potency [4] | Potency [5] | Potency [6] | Potency [7] | Potency [16] | Potency [8] | Potency [9]

CC(C)(C)NCC(O)COc1cccc2c1C[C@H](O)[C@H](O)C2 (some centres undefined)
inactive: Potency [1] | outcome [2] | outcome [3] | Potency [4] | Potency [5] | Potency [6] | Potency [7] | Potency [16] | Potency [9] | Potency [12]

CN1CCC(OC(c2ccccc2)c2ccccc2)CC1
inactive: Potency [1] | outcome [2] | outcome [3] | Potency [4] | Potency [10] | Potency [17] | max response [11] 7.61% | Potency [9]

CC(=O)OCC(=O)[C@H]1CC[C@H]2[C@@H]3CCC4=CC(=O)CC[C@]4(C)[C@H]3CC[C@]12C
inactive: Potency [1] | outcome [2] | outcome [3] | Potency [4] | Potency [5] | Potency [6] | Potency [7] | Potency [9] | Potency [12]
active: Potency [8] 4.9 µM

CCNC(=O)NCc1cccc(Cl)c1
inactive: Potency [1] | outcome [2] | outcome [3] | Potency [4] | Potency [5] | Potency [6] | Potency [7] | Potency [8] | Potency [9]

NS(=O)(=O)Cc1noc2ccccc12
inactive: Potency [1] | outcome [2] | outcome [3] | Potency [4] | Potency [5] | Potency [6] | Potency [7] | Potency [16] | Potency [8] | Potency [12]

CN(CCCN1c2ccccc2CCc2ccccc21)CC(=O)c1ccc(Cl)cc1
inactive: Potency [1] | outcome [2] | outcome [3] | Potency [4] | Potency [10] | max response [11] 24.4%
active: Potency [17] 31.6 µM and 39.8 µM | Potency [7] 6.09 µM | Potency [8] 12.1 µM

C=CCN1CCc2nc(N)sc2CC1
inactive: Potency [1] | outcome [2] | outcome [3] | Potency [4] | Potency [10] | Potency [17] | max response [11] -7.52% | Potency [5] | Potency [6] | Potency [7] | Potency [8] | Potency [9] | Potency [12]

CC(C)[N+](C)(C)CC(O)COc1cccc2ccccc12 (centres undefined)
active: Potency [7] 6.92 µM
inactive: Potency [1] | outcome [2] | outcome [3] | Potency [4] | Potency [5] | Potency [6] | Potency [8]

CCCCCCCC/C=C\CCCCCCCCN
active: Potency [7] 0.55 µM | Potency [8] 19.5 µM
inactive: Potency [1] | outcome [2] | outcome [3] | Potency [4] | Potency [5] | Potency [6] | Potency [9]

NS(=O)(=O)c1cc(C(=O)O)cc(N2CCCC2)c1Oc1ccccc1
inactive: Potency [1] | outcome [2] | outcome [3] | Potency [4] | Potency [5] | Potency [6] | Potency [7] | Potency [8] | Potency [9]

COc1cc([C@H]2Oc3cc([C@H]4Oc5cc(O)cc(O)c5C(=O)[C@@H]4O)ccc3O[C@@H]2CO)ccc1O
inactive: Potency [1] | outcome [2] | outcome [3] | Potency [18] | Potency [5] | Potency [7] | Potency [9]
active: Potency [8] 8.71 µM
inactive and 23.5 µM (active): Potency [12]
